Screens as filed in PubChem.
ATG4B inhibitor = ATG4B protease inhibitors, primary screen, biochemical, fluorescence, uHTS; Cysteine protease ATG4B (Homo sapiens), Q9Y4P1; ATG4B cleavage of LC3-PLA2, NBD-HPC fluorescence, 1 h; inhibition, % at 8.33 µM; 340,000 tested, 0.51% active; in the data active = inhibition above about 40%
MEKK2mut PB1 HTS = MEK5 binding signal on mutant MEKK2 PB1, primary screen, biochemical, multiplex bead flow cytometry, Alexa488-MEK5 | 290,000 tested, 0.35% active | Alexa488-MEK5 binding to MEKK2 mutant | percent response, % at 10 µM; in the data active = percent response above about 24%, passing the limit was not always enough
UBC13 inh = UBC13 polyubiquitin chain formation inhibitors, primary screen, biochemical, TR-FRET, uHTS | inhibition, % at 20 µM | 330,000 tested, 0.47% active | Ubiquitin-conjugating enzyme E2 N (Homo sapiens), P61088; in the data active = inhibition above about 45%, passing the limit was not always enough; inconclusive = no clear call, values can overlap the other calls
Target sequence (P61088 whole entry, looked up): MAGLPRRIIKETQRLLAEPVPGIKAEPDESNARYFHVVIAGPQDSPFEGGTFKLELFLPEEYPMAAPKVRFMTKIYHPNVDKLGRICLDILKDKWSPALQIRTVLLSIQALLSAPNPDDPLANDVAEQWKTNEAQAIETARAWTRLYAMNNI
MEKK3 PB1 HTS = modulators of MEKK3-MEK5 PB1 binding, primary screen, biochemical, wildtype MEKK3, multiplex bead flow cytometry, Alexa488-MEK5. bead-based flow cytometry, Alexa488-MEK5 binding to MEKK3; actives lie on both sides; 0 = blocked by unlabeled MEK5, 100 = vehicle. 290,000 tested, 1.4% active. binding response (% of control), % at 10 µM;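 active = binding response more than 3 SD above or below the average of its plate-row segment, actives on both sides; inconclusive = wells at one plate position flagged as instrument error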;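 note: Alexa488 bead fluorescence after subtracting the streptavidin-only scavenger bead signal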
PREPL inhibitor = PREPL enzyme inhibitors, primary screen, biochemical, fluorescence polarization; Prolyl endopeptidase-like (Homo sapiens), Q4J6C6; recombinant PREPL, fluorescence polarization activity-based probe; inhibition, % at 5.96 µM; 320,000 tested, 0.68% active; AID 2751, 2010; in the data active = inhibition above about 43%;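 note: 0% = enzyme with DMSO and 100% = wells lacking enzyme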
MEKK2wt PB1 HTS = modulators of MEK5 binding to wildtype MEKK2, primary screen, biochemical, multiplex bead flow cytometry, Alexa488-MEK5; Alexa488-MEK5 binding to MEKK2 WT; actives lie on both sides; binding response (% of control), % at 10 µM; 290,000 tested, 1.1% active; AID 1531, 2009; in the data active = binding response below about 67% or above about 130%; inconclusive = no clear call, values can overlap the other calls; inactive = in between
Casp3 UBC13 ctr = CASP3 inhibitor validation, counterassay for project on UBE2N polyubiquitination blockers, biochemical, one dose; shares compounds with UBC13 inh; Recombinant caspase-3, Caspase-Glo 3/7 luminescence, 60 min; inhibition, % at 20 µM; 1,400 tested, 4% active; AID 488856, 2010;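 active = mean inhibition across replicates above about 26%, limit read from the data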;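 note: plate controls were DMSO with caspase-3 for no effect and DMSO wells lacking enzyme for full effect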
Target sequence (P42574 whole entry, looked up): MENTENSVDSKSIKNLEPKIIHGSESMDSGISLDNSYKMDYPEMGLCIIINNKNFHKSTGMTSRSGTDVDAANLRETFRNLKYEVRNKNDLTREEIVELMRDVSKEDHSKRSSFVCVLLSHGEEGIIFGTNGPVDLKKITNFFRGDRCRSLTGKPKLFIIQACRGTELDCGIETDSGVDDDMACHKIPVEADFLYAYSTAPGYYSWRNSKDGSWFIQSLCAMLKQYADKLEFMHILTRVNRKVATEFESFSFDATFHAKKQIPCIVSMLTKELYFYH
UBC13 conf = UBC13 polyubiquitination inhibitors, single-point retest, confirmation, biochemical, TR-FRET, single concentration. shares compounds with UBC13 inh. AID 488859, 2010. 1,400 tested, 68% active. inhibition, % at 10 µM; in the data active = inhibition above about 45%; inconclusive = no clear call, values can overlap the other calls
Starred values were filed as active, the others as inactive; ? = inconclusive; nt = no result given. A selection: hits, their analogues and other compounds. The true share with any hit is near 3.1%.

SMILES	ATG4B inhibitor	MEKK2mut PB1 HTS	UBC13 inh	MEKK3 PB1 HTS	PREPL inhibitor	MEKK2wt PB1 HTS	Casp3 UBC13 ctr	UBC13 conf
O=C(c1nc[nH]c1C(=O)N1CCc2ccccc2C1)N1CCc2ccccc2C1	1	nt	16	nt	6	nt	nt	nt
c1ccc(N2CCN(c3cnc4ccccc4n3)CC2)cc1	0	4	7	104	37	102	nt	nt
Cc1csc(Nc2nc(N)c(C(=O)Nc3ccccc3)o2)n1	-7	-1	2	101	20	100	nt	nt
O=C(COC(=O)CCc1c[nH]c2ccccc12)Nc1ccccc1C(F)(F)F	7	nt	-12	nt	22	nt	nt	nt
CCN(CC)C(=O)c1ccc2c(=O)n(Cc3ccc4c(c3)OCO4)c(=S)[nH]c2c1	-5	6	12	108	0	102	nt	nt
Cc1ccc(S(=O)(=O)N2CCc3c2cc([N+](=O)[O-])cc3[N+](=O)[O-])cc1	4	6	-14	109	10	106	nt	nt
CC[C@H](C)[C@@H](C(=O)NCCCCCCCCCCC(=O)N1CCNCC1)n1cc(CCCCN=C(N)N)nn1	-10	nt	49*	nt	9	nt	2	24
COc1ccc(C(=O)Nn2c(C)nc3ccccc3c2=O)cc1	-1	10	82*	104	3	103	-8	84*
CCCCNC(=S)N=Nc1c(O)[nH]c2ccccc12	5	-2	85*	96	7	95	2	102*
Cc1ccc(Nc2cc(C)c3c(O)cccc3n2)cc1C	7	8	14	102	24	127	nt	nt
CCCOc1ccc(C(=O)Nn2c(C)nc3ccccc3c2=O)cc1	15	1	96*	102	5	105	-2	108*
Cc1ncc(S(=O)(=O)c2ccc(Cl)cc2)c(N)n1	-3	nt	45*	nt	2	nt	-1	49*
O=C(NC1(C(F)(F)F)NC(=O)N(Cc2ccccc2)C1=O)c1cccnc1 (stereo not given)	4	0	12	99	-2	103	nt	nt
O=C(CNc1ccccc1N1CCCC1=O)Nc1cc(C(F)(F)F)ccc1-n1cncn1	0	nt	-2	nt	nt	nt	nt	nt
Cc1ccccc1C(=O)NNC(=S)Nc1cccc(C(F)(F)F)c1	5	-1	-17	116	9	101	nt	nt
CC(=O)Oc1ccc(C(=O)N2c3ccccc3NC(=O)C2C)cc1 (stereo not given)	6	3	4	100	13	102	nt	nt
C#CCOCCOCCOCCNc1nc(N2CCN(C(=O)CCCCCCCCCCNC(=O)Cn3cc(C[C@@H](C)O)nn3)CC2)nc(N2CCN(C(=O)CCCCCCCCCCNC(=O)[C@@H](CCC(=O)O)n3cc(CCCCCN)nn3)CC2)n1	-31	nt	66*	nt	22	nt	-5	51*
CC1(C)Cc2c(sc(NC(=O)COc3ccc(Cl)cc3Cl)c2C(N)=O)C(C)(C)N1	0	10	74*	107	-6	129	-1	109*
CC(C)C[C@H](NC(=O)c1nc[nH]c1C(=O)N[C@@H](CCCCN)C(=O)OC(C)(C)C)C(=O)OC(C)(C)C	-14	nt	53*	nt	12	nt	0	53*
Cc1cc(Oc2ccccc2)nc(NCc2ccccc2)n1	-5	-1	0	98	-15	95	nt	nt
Cn1c(SCC(=O)NCc2ccccc2)ncc(C(=O)Nc2ccccc2)c1=O	-1	nt	63*	nt	7	nt	96*	62*
